# Source: PubChem BioAssay
# ULK1 inh – ULK1 kinase inhibitors, primary screen, biochemical, AlphaScreen; AlphaScreen Atg13 phosphorylation by ULK1, luminescence; inhibition, % at 5.96 µM; actives 1.9% (n = 30,000); AID 1259251, 2017; in the data active = inhibition above about 43%;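 note: 0% = median of compound wells and 100% = no enzyme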
# ASK1 primary – ASK1 kinase inhibitors, primary screen, biochemical, AlphaScreen. Mitogen-activated protein kinase kinase kinase 5 (Homo sapiens), Q99683. AlphaScreen MKK6 phosphorylation by ASK1, luminescence. inhibition, % at 7.44 µM. actives 0.99% (n = 22,000). AID 1159602, 2016; in the data active = inhibition above about 35%;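 note: 0% = median of compound wells and 100% = no enzyme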
# Numbers without * were called inactive; . = not tested or not shown. Sampled rows, rich in hits. Any-hit rate of the full collection: about 2.4%.
SMILES,ULK1 inh,ASK1 primary
CCNc1nc(Nc2ccc(N3CCOCC3)cc2)c2cc(OC)c(OC)cc2n1,7,43*
CCN(CC)c1nc(NCCN(C(C)C)C(C)C)nc(Nc2ccc(-n3ccnc3)cc2)n1,5,8
NC(=O)c1ccc(-c2nc(NC3CC3)c3ncn(CCN4CCCC4=O)c3n2)cc1,7,-3
O=C(NCCO)C1CCN(c2ccc(N3CCCC3CO)nn2)CC1 (configuration not stated),-4,-5
COc1cc(Nc2nc(NCCCN3CCCC3=O)c3[nH]cnc3n2)cc(OC)c1OC,74*,-33
CC(C)n1c(Nc2ccc(N3CCOCC3)cc2)nc2c(NCCN3CCOCC3)ncnc21,5,-20
CC(=O)Nc1ccc(Nc2cc(Nc3ccncc3)nc(N)n2)cc1,2,-1
COc1ccc(CCNc2nc(Nc3cc(OC)c(OC)c(OC)c3)nc3nc[nH]c23)cc1,69*,14
COc1ccc(N2CCn3c(SCC(C)=O)nnc32)cc1,10,.
CNC(=O)c1ccccc1Nc1cc(Nc2ccc(C(=O)N3CC[C@H](O)C3)cc2OC)ncc1C(F)(F)F,88*,8
CNC(=O)c1ccccc1Nc1cc(NC(=O)Cc2ccsc2)ncc1C(F)(F)F,52*,-1
Cc1cc(-c2ccc(N=Nc3ccc4c(S(=O)(=O)O)cc(S(=O)(=O)O)c(N)c4c3O)c(C)c2)ccc1N=Nc1ccc2c(S(=O)(=O)O)cc(S(=O)(=O)O)c(N)c2c1O,57*,.
Cc1ncn(-c2ccc(Nc3ncc4cccc(-n5cccn5)c4n3)cc2)n1,45*,-23
N#Cc1cc(-c2ccnc(Nc3cccc(N)c3)n2)ccc1N1CCCC1,41,19
Cc1cc(Nc2ccccc2)nc(Nc2ccnn2C)n1,-9,11
OC1CCN(c2ccc(Nc3nccc(-c4cncc(N5CCOCC5)c4)n3)cc2)CC1,68*,6
COc1cc(Nc2nc(Nc3ccc(-n4ccnc4)cc3)ncc2C)cc(OC)c1OC,60*,12
Cc1nc2cc(-c3ccnc(Nc4cccc(C(=O)NC(C)C)c4)n3)ccc2c(=O)n1C1CC1,9,-2
CN(C)CCN(C)c1nc(C2COc3ccccc3O2)nc2ccc(-c3cn[nH]c3)cc12 (configuration not stated),12,28
NC(=O)c1ccc(CNc2nccc(-c3ccccc3)n2)cc1,-6,4
OC[C@H]1OC(O)[C@H](O)[C@@H](O)[C@H]1O (some centres not stated),10,.
COc1ccc(C(=O)c2oc3ccc(NC(=O)c4ccc(OC)c(OC)c4)cc3c2C)cc1,3,.
COc1ccc(CC(=O)Nc2ncc3ccc(-c4cn[nH]c4)cc3c2Cl)cc1,83*,1
COc1ccc(-c2nc(NCc3cccnc3)c3ncn(CCN4CCCC4=O)c3n2)cc1,8,0
CC(C)n1cnc2c(NCCCN3CCCC3=O)nc(-c3ccc(C(=O)NC4CC4)cc3)nc21,10,-8
SMILES,ULK1 inh,ASK1 primary
O=C1CCCN1CCCNc1nc(Nc2cccnc2)nc2nc[nH]c12,6,-1
CCOC(=O)C(N)Cc1ccc(O)c(O)c1 (configuration not stated),66*,.
COc1cccc(CNC(=O)Nc2ccc(-c3ncnc4[nH]ccc34)cc2)c1,16,-7
O=C1CCCN1CCCNc1nc(NCCCN2CCCC2=O)c2[nH]cnc2n1,-2,0
CC(C)(C)NC(=O)CN(c1ccccc1)S(=O)(=O)c1ccccc1,5,.
N#Cc1cc(-c2ccnc(Nc3ccc(CN4CCCCC4)cc3)n2)cc(N2CCOCC2)c1,71*,16
COc1ccc(NC(C)=O)cc1NC(=O)c1ccc(COc2cccc3c2OC(C)(C)C3)cc1,-39,.
Cc1ncn(-c2ccc(N(CC3CC3)c3ncc4cccc(-c5cnn(CC6CC6)c5)c4n3)cc2)n1,99*,-6
COc1ccc(-c2nc(C)cc(NCCOc3ccccc3)n2)cc1,-17,-4
O=Cc1ccccc1OCC(=O)Nc1ccc([N+](=O)[O-])cc1,12,.
Cc1cnc(-c2c(C)nn(C)c2C)nc1NCc1cccc(C(F)(F)F)c1,-4,-8
COc1ccc2c(c1)CC(C(=O)Nc1cc(F)c(-c3cn[nH]c3)cc1N1CCC(O)CC1)CO2 (configuration not stated),0,-2
CC(C)n1c(Nc2nccc3ccccc23)nc2c(NCCOc3ccccc3)ncnc21,-2,-14
C[C@H](Cc1ccc(O)c(O)c1)[C@@H](C)Cc1ccc(O)c(O)c1,78*,.
Cc1cc(Nc2ccc(N3CCOCC3)cc2)nc(Nc2ccccc2)n1,7,42*
CC(=O)Nc1ccc(Nc2cc(Nc3ccncn3)nc(N)n2)cc1,5,4
COc1cc(Nc2nc(N3CCN(c4ccccn4)CC3)nc3c2ncn3Cc2ccc(C(F)(F)F)cc2)cc(OC)c1OC,-16,27
Cc1cc(Nc2ccccc2)nc(Nc2ccc(N3CCOCC3)cc2)n1,-4,19
